This passage reports AC50 and outcome results from PubChem BioAssay (EPA / NIEHS).

Calls of active or inactive are those of the source. How the source made its calls: active means hit-call score of the fitted dose curve at least 0.9, where 1 is the maximum; inactive means score below 0.9.

Holding throughout (conditions): mRNA level, 48 h; actives raise or lower the signal
Read-out in assay [1]: Cytochrome P450 4A22 (Homo sapiens) (UniProt Q5TCH4)
Put plainly: LTEA_HepaRG_CYP4A22: Life Technologies and Expression Analysis (LTEA) Assay for Cytochrome P450 4A22 (CYP4A22) using HepaRG (AID 2283495). A digest of the protocol: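 Concentration-response (8 points, max 100 uM, 0.5% DMSO) in human HepaRG liver cells after 48 h exposure. CYP4A22 mRNA by TaqMan qRT-PCR with housekeeping-gene normalization.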

Read-out in assay [2]: Cytochrome P450 7A1 (Homo sapiens) (UniProt P22680)
The experiment in a line: LTEA_HepaRG_CYP7A1: Life Technologies and Expression Analysis (LTEA) Assay for Cytochrome P450 7A1 (CYP7A1) using HepaRG (AID 2283496). A digest of the protocol:
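Gene expression endpoint in human HepaRG liver cells treated for 48 h with test chemicals (up to 100 uM, 0.5% DMSO). Values come from bidirectional concentration-response fitting versus DMSO.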

Read-out in assay [3]: Glutathione S-Transferase (GSTA2), GSTA2 (gene 2939)
The experiment in a line: LTEA_HepaRG_GSTA2: Life Technologies and Expression Analysis (LTEA) Assay for Glutathione S-Transferase (GSTA2) using HepaRG (AID 2283497). Summed up:
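Differentiated human HepaRG cells were exposed in duplicate for 48 h in serum-free induction medium, 8 points from 100 uM top in half-log steps, 0.5% DMSO. GSTA2 mRNA was measured by TaqMan qRT-PCR, normalized to ACTB, GAPDH and POLR2A; bidirectional fit versus DMSO.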

Read-out in assay [4]: Glutamate-cysteine ligase catalytic (GCLC), GCLC (gene 2729)
Put plainly: LTEA_HepaRG_GCLC: Life Technologies and Expression Analysis (LTEA) Assay for Glutamate-cysteine ligase catalytic (GCLC) using HepaRG (AID 2283498). A digest of the protocol:
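Differentiated HepaRG cells exposed 48 h in serum-free induction medium, eight-point half-log series topping at 100 uM in 0.5% DMSO, duplicates. GCLC mRNA by qRT-PCR normalized to ACTB, GAPDH and POLR2A, fitted bidirectionally versus DMSO.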

Read-out in assay [5]: Glutamate-cysteine ligase regulatory (GCLM), GCLM (gene 2730)
Put plainly: LTEA_HepaRG_GCLM: Life Technologies and Expression Analysis (LTEA) Assay for Glutamate-cysteine ligase regulatory (GCLM) using HepaRG (AID 2283500). A digest of the protocol: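 Human liver HepaRG cultures receive test chemicals for 48 hours at up to 100 uM in 0.5% DMSO. GCLM expression is measured by qRT-PCR and analysed for increases or decreases against vehicle.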

Read-out in assay [6]: Glutathione S-transferase M3 (GSTM3), GSTM3 (gene 2947)
Put plainly: LTEA_HepaRG_GSTM3: Life Technologies and Expression Analysis (LTEA) Assay for Glutathione S-transferase M3 (GSTM3) using HepaRG (AID 2283501). Summed up: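 Expression of GSTM3 is determined by qRT-PCR in human liver HepaRG cells treated 48 h with an 8-point half-log range from 100 uM in 0.5% DMSO.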

Read-out in assay [7]: Heat shock 70 kDa protein 1 (HSPA1A), gene 3303
Put plainly: LTEA_HepaRG_HSPA1A: Life Technologies and Expression Analysis (LTEA) Assay for Heat shock 70 kDa protein 1 (HSPA1A) using HepaRG (AID 2283502). Summed up: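 HSPA1A induction in human HepaRG liver cells is measured after 48 h of chemical treatment (100 uM maximum, 0.5% DMSO vehicle). Expression comes from qRT-PCR normalized to endogenous controls.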

Read-out in assay [8]: Hypoxia-inducible factor 1-alpha (Homo sapiens) (UniProt Q16665)
Put plainly: LTEA_HepaRG_HIF1A: Life Technologies and Expression Analysis (LTEA) Assay for Hypoxia-inducible factor 1 (HIF1A) Trancription factor using HepaRG (AID 2283503).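 Further: HIF1A transcript by TaqMan qRT-PCR normalized to ACTB GAPDH and POLR2A.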 A digest of the protocol:
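HepaRG, 48 h exposure, 8-pt half-log series from 100 uM, 0.5% DMSO vehicle, duplicates. Readout: HIF1A transcript by qRT-PCR (Fluidigm array), housekeeping-normalised. Bidirectional curve fit vs DMSO baseline.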

Read-out in assay [9]: 3-Hydroxy-3-Methylglutaryl-CoA Synthase 2 (HMGCS2), HMGCS2 (gene 3158)
The experiment in a line: LTEA_HepaRG_HMGCS2: Life Technologies and Expression Analysis (LTEA) Assay for 3-Hydroxy-3-Methylglutaryl-CoA Synthase 2 (HMGCS2) using HepaRG (AID 2283504). Summed up:
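This steatosis marker was read as HMGCS2 mRNA change in HepaRG cells treated 48 h with up to 100 uM chemical. Normalisation used housekeeping genes; activity in either direction was fitted relative to 0.5% DMSO vehicle.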

Read-out in assay [10]: Insulin Like Growth Factor 1 (IGF1), IGF1 (gene 3479)
Put plainly: LTEA_HepaRG_IGF1: Life Technologies and Expression Analysis (LTEA) Assay for Insulin Like Growth Factor 1 (IGF1) using HepaRG (AID 2283506). Summed up: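 Using human HepaRG liver cells, IGF1 transcript induction or suppression is measured 48 h after dosing across eight concentrations capped at 100 uM. Values derive from bidirectional concentration-response fitting with DMSO as baseline.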

Read-out in assay [11]: Intercellular Adhesion Molecule 1 (ICAM1), ICAM1 (gene 3383)
The experiment in a line: LTEA_HepaRG_ICAM1: Life Technologies and Expression Analysis (LTEA) Assay for Intercellular Adhesion Molecule 1 (ICAM1) using HepaRG (AID 2283507). Summed up: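 Using the human liver line HepaRG, compounds are tested in duplicate over 48 h at concentrations up to 100 uM. Expression is determined by TaqMan qRT-PCR, normalized to endogenous controls, and analysed relative to 0.5% DMSO vehicle.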

Read-out in assay [12]: Insulin-like growth factor-binding protein 1 (IGFBP1), IGFBP1 (gene 3484)
Put plainly: LTEA_HepaRG_IGFBP1: Life Technologies and Expression Analysis (LTEA) Assay for Insulin-like growth factor-binding protein 1 (IGFBP1) using HepaRG (AID 2283508). A digest of the protocol:
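HepaRG, 48 h, 8 conc. (max 100 uM, half-log), duplicates, 0.5% DMSO. Readout: TaqMan qRT-PCR, ACTB/GAPDH/POLR2A normalisation. Fit: bidirectional vs DMSO.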

Read-out in assay [13]: Interleukin 6 Receptor (IL6R), IL6R (gene 3570)
The experiment in a line: LTEA_HepaRG_IL6R: Life Technologies and Expression Analysis (LTEA) Assay for Interleukin 6 Receptor (IL6R) using HepaRG (AID 2283510).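 On AC50: TaqMan qRT-PCR signal normalized to ACTB GAPDH and POLR2A housekeeping genes.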 Summed up:
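Concentration-response in human liver HepaRG cells: eight concentrations from 100 uM downward by half-logs, 48 h exposure, 0.5% DMSO vehicle. IL6R mRNA change measured by qRT-PCR and fitted in both directions relative to vehicle.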

Read-out in assay [14]: Potassium channel subfamily K member 1 (KCNK1), KCNK1 (gene 3775)
The experiment in a line: LTEA_HepaRG_KCNK1: Life Technologies and Expression Analysis (LTEA) Assay for Potassium channel subfamily K member 1 (KCNK1) using HepaRG (AID 2283511). Summed up:
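Differentiated HepaRG cells, 48 h exposure in serum-free induction medium with 0.5% DMSO; 8 concentrations, half-log from 100 uM, duplicate. KCNK1 mRNA by qRT-PCR, normalized to ACTB, GAPDH, POLR2A; bidirectional fit vs DMSO.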

Read-out in assay [15]: Keratin 19 (KRT19), KRT19 (gene 3880)
Put plainly: LTEA_HepaRG_KRT19: Life Technologies and Expression Analysis (LTEA) Assay for Keratin 19 (KRT19) using HepaRG (AID 2283512). Summed up:
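Readout is qRT-PCR of KRT19 mRNA, normalized to ACTB, GAPDH and POLR2A, from HepaRG cells treated 48 h with eight-point half-log dilutions topping at 100 uM. Activity in either direction is scored relative to 0.5% DMSO vehicle.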

Read-out in assay [16]: JUN Transcription Factor, JUN (gene 3725)
The experiment in a line: LTEA_HepaRG_JUN: Life Technologies and Expression Analysis (LTEA) Assay for JUN Transcription Factor using HepaRG (AID 2283513). Summed up:
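Human HepaRG liver cells receive test chemicals in 0.5% DMSO for 48 h across an eight-point range topping at 100 uM. Expression changes in JUN are scored in both directions against the DMSO vehicle.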

Read-out in assay [17]: Lipase C (LIPC), LIPC (gene 3990)
Put plainly: LTEA_HepaRG_LIPC: Life Technologies and Expression Analysis (LTEA) Assay for Lipase C (LIPC) using HepaRG (AID 2283514). A digest of the protocol: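 HepaRG cells, 48 h after plating, treated in duplicate for 48 h in serum-free induction medium over 8 half-log concentrations from 100 uM, 0.5% DMSO. LIPC mRNA by TaqMan qRT-PCR normalized to ACTB/GAPDH/POLR2A; bidirectional fit versus DMSO.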

Read-out in assay [18]: HGF (gene 3082)
The experiment in a line: LTEA_HepaRG_HGF: Life Technologies and Expression Analysis (LTEA) Assay for Hepatocyte Growth Facto (HGF) using HepaRG (AID 2283505). Summed up: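 Using HepaRG monolayers kept in 0.5% DMSO, chemicals were tested in duplicate over eight half-log concentrations from 100 uM for 48 h. Endpoint: HGF mRNA change relative to DMSO, normalized to ACTB/GAPDH/POLR2A.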

Read-out in assay [19]: Interleukin 6 (IL6), IL6 (gene 3569)
Put plainly: LTEA_HepaRG_IL6: Life Technologies and Expression Analysis (LTEA) Assay for Interleukin 6 (IL6) using HepaRG (AID 2283509). A digest of the protocol:
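HepaRG cells exposed in duplicate for 48 h to eight half-log concentrations, top 100 uM, in 0.5% DMSO serum-free induction medium. mRNA measured by qRT-PCR, normalized to ACTB, GAPDH and POLR2A. Bidirectional fit versus DMSO.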

Read-out in assay [20]: growth arrest and DNA damage 45 (GADD45G), GADD45G (gene 10912)
Put plainly: LTEA_HepaRG_GADD45G: Life Technologies and Expression Analysis (LTEA) Assay for growth arrest and DNA damage 45 (GADD45G) using HepaRG (AID 2283499). A digest of the protocol:
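Concentration-response in HepaRG: 48 h dosing, 0.5% DMSO, highest level 100 uM. GADD45G expression by qRT-PCR, normalised to endogenous controls; bidirectional fit to DMSO.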

Sequence of Hypoxia-inducible factor 1-alpha (Homo sapiens) (Q16665 whole entry, looked up): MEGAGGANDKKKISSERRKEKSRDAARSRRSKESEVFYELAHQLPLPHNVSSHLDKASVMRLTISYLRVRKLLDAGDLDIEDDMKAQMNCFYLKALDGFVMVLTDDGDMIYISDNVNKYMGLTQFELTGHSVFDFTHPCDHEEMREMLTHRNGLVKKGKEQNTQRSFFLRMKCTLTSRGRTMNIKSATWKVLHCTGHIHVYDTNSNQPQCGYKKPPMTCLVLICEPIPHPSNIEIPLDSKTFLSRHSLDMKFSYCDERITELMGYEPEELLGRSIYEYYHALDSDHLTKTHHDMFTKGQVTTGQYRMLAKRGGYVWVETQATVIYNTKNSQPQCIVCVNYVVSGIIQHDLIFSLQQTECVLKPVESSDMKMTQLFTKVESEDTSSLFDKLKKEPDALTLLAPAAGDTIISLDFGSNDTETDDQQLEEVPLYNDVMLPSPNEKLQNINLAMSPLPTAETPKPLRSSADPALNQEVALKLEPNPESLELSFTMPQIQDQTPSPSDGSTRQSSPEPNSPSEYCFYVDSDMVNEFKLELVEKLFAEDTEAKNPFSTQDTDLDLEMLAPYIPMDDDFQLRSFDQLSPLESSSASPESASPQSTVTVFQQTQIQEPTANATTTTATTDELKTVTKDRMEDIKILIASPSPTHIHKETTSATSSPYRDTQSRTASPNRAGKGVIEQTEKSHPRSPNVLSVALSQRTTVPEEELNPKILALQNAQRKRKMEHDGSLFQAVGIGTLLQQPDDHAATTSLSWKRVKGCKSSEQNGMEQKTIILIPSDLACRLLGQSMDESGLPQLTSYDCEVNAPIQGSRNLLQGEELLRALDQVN

Turning to `COc1cc(C(=O)NC2CCN(C)CC2)ccc1Nc1ncc2c(n1)N(C1CCCC1)CC(F)(F)C(=O)N2C`, the AC50 in assay [1] was 3.23 µM (active); in assay [2], 8.23 µM (active); in assay [3], 12 µM (active); in assay [4], 21.3 µM (active); in [6], 3.73 µM (active); in assay [7], 31.7 µM (active). In addition, the AC50 is 10.5 µM (active) in [9]; 3.45 µM (active) in assay [10]; 83.7 µM (active) in assay [11]; 23.3 µM (active) in assay [12]; 86.4 µM (active) in [13]; 12.3 µM (active) in assay [15]. Also, the AC50 in [16] was 25.9 µM (active); in assay [17] it was 4.65 µM (active). For the same molecule, the molecule was called inactive in assay [5], in assay [8] and in assay [14].
For the molecule `CCN(Cc1cccnc1)C(=O)c1cccc(Cl)c1[C@]1(C)C(=O)N(Cc2ccc(OC)cc2OC)c2ccc(Cl)cc21`, the AC50 was 14.4 µM (active) in [1]; 22.3 µM (active) in [2]; 25.8 µM (active) in [3]; 22.4 µM (active) in assay [4]; 20.1 µM (active) in [5]; 6.92 µM (active) in assay [7]. Further, the half-maximal activity concentration (AC50) in assay [9] is 21.8 µM (active); in [18] it was 21.9 µM (active); in assay [10], 14.4 µM (active); in [11], 21.2 µM (active); in [12] it was 17.5 µM (active); in assay [19] it was 24.9 µM (active). Further, the AC50 is 19.9 µM (active) in assay [13], 27 µM (active) in assay [15] and 19.9 µM (active) in assay [17]. The result in assay [8] and in assay [16] was inactive.
Take `O=c1[nH]sc2ccccc12`: the result in assay [1], in [2], in [3], in assay [4], in assay [5] and in [6] was inactive. Also, the outcome in assay [7], in assay [8], in assay [9], in assay [10], in assay [11] and in assay [12] was inactive. Besides, the call in assay [19], in [13], in assay [15], in assay [16] and in assay [17] was inactive.
With `C[C@]12CC[C@@H]3c4ccc(O)cc4CC[C@H]3[C@@H]1CCC2=O`, the result in assay [3], in assay [4], in [20], in [5], in assay [8] and in assay [18] was inactive. The result in [11], in assay [12], in assay [19], in assay [13], in assay [14] and in assay [15] was inactive. For the same molecule, the call in assay [16] was inactive. Besides, the AC50 was 33.2 µM (active) in [7], 72.7 µM (active) in [9] and 50 µM (active) in assay [10].
Regarding `Cc1ccc2oc(CN(Cc3ccccc3)C(=O)Nc3c(F)cc(F)cc3F)c(-c3ccc(Cl)cc3)c2c1`, the AC50 in assay [1] was 44.2 µM (active); in [2], 5.31 µM (active); in assay [3], 44.2 µM (active); in assay [5], 44.2 µM (active); in assay [9] it was 44.2 µM (active); in assay [10] it was 30.2 µM (active). The values for the AC50 in [12] and in assay [17] were 70.8 µM (active) and 44.2 µM (active), respectively. Besides, the outcome in [4], in assay [7], in [8], in [11], in [19] and in assay [13] was inactive. The call in assay [14], in assay [15] and in assay [16] was inactive.
In the case of `Oc1ccc2ccccc2c1`, the molecule was called inactive in [1], in assay [2], in assay [3], in assay [4], in [5] and in [7]. For the same molecule, the outcome in assay [8], in [9], in assay [10], in assay [11], in [12] and in assay [19] was inactive. Besides, the molecule was classed as inactive in assay [13], in [14], in [15], in assay [16] and in [17].
